From PubChem BioAssay come the findings set out here.

Test [1] is described as follows: anti-His antibody binders, primary screen, artefact control for SMM control protein annotation, biochemical, small-molecule microarray, 635 nm fluorescence (AID 1128).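 Further: score merges feature fluorescence with signal-to-noise for each printed compound spot.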 Conditions: anti-His Alexa647 antibody binding, higher = more signal.
Test [2] deals with Human papillomavirus type 1a E7 protein (residues 1-88). Put plainly: HPV1a E7 small-molecule binders, primary screen, biochemical, small-molecule microarray, residues 1-88, 635 nm (AID 1129). Conditions: small-molecule microarray binding, fluorescence 635 nm; higher = more signal.
The target in test [3] is Focal adhesion kinase 1 (Homo sapiens) (UniProt Q05397). Nature of the test: small-molecule microarray binders of FAK, primary screen, biochemical, 635/667 nm fluorescence, BSA, DTT (AID 1130).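 Further: composite of spot emission at 667 nm and signal to noise over triplicate slides.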 The following applies: PTK2 binding, 635 nm fluorescence, higher = more signal.
Sequence of Focal adhesion kinase 1 (Homo sapiens) (Q05397 whole entry, looked up): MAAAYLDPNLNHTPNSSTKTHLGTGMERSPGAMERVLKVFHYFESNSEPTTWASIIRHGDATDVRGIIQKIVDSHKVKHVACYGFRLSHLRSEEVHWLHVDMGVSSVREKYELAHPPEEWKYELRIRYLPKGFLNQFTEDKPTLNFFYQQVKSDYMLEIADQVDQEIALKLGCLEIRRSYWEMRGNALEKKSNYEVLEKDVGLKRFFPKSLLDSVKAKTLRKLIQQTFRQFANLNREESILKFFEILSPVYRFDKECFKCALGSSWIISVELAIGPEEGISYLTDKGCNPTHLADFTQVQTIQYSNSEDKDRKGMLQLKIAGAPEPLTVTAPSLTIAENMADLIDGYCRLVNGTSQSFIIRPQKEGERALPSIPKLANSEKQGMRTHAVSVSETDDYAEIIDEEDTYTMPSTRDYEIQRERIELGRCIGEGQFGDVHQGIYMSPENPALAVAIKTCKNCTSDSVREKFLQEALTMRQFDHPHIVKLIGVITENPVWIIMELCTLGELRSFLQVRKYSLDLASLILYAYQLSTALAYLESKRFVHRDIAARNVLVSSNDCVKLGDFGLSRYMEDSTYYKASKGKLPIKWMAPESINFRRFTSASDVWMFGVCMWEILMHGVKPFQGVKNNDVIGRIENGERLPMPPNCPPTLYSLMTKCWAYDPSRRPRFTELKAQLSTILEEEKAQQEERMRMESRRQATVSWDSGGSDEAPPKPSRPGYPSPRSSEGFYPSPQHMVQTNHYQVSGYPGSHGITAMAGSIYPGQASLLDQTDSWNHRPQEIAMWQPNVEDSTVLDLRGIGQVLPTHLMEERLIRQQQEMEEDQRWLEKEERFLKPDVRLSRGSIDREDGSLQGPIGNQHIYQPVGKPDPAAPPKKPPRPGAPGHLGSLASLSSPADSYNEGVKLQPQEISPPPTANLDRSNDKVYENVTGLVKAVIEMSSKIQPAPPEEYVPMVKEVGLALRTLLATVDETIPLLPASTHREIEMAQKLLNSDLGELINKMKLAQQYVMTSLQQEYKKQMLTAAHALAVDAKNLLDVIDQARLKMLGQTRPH
Test [4] has as its system Fibrinogen (Alexa647-labelled). Nature of the test: fibrinogen binders on compound microarrays, profiling panel, artefact control for SMM control-protein annotation, biochemical, small-molecule microarray, 635/667 nm fluorescence (AID 1131).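 Further: z-score merges 667 nm fluorescence with per-spot signal-to-noise over triplicate slides.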 Conditions: fibrinogen-A647 binding fluorescence, higher = more signal.
For test [5], the target named is Follistatin (Homo sapiens) (UniProt P19883). Put plainly: follistatin binders on small-molecule microarrays, primary screen, biochemical, small-molecule microarray, 635/667 nm fluorescence (AID 1132). The following applies: FST binding, 635 nm fluorescence, higher = more signal.
Sequence of Follistatin (Homo sapiens) (P19883 whole entry, looked up): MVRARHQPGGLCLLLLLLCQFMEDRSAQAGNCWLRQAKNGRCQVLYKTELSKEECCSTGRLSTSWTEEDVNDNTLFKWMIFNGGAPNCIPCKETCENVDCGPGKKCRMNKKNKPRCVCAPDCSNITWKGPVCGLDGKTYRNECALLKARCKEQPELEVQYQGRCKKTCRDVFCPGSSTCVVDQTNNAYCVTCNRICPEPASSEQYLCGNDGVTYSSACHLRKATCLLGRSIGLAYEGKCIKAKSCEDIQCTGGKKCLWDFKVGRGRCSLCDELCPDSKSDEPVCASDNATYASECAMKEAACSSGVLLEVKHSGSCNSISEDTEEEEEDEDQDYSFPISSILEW
In test [6] the target is Fibroblast growth factor 2 (Homo sapiens) (UniProt P09038). Put plainly: FGF2 binders on small-molecule microarrays, primary screen, biochemical, small-molecule microarray, 635/667 nm fluorescence (AID 1133). Conditions: small-molecule microarray binding, FGF2, fluorescence 635/667; higher = more signal.
Sequence of Fibroblast growth factor 2 (Homo sapiens) (P09038 whole entry, looked up): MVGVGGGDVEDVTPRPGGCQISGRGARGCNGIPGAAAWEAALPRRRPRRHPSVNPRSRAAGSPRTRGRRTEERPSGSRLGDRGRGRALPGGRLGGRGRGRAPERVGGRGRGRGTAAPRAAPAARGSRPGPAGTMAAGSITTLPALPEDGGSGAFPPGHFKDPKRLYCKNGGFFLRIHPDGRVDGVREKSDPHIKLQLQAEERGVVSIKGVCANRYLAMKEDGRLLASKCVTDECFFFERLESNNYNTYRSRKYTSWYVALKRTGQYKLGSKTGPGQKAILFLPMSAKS
Test [7] can be described thus: mitochondrial membrane potential change in A549 cells, profiling panel, cell-based, JC-1 fluorescence, basal, 24 h, 100 nL (AID 1138).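 Further: A549 lung adenocarcinoma cells under basal conditions with no added stimulus; test concentration not given here.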 The following applies: higher = more signal.
Test [8] has as its system Lefty1. Put plainly: Lefty1 binders on small-molecule microarrays, primary screen, biochemical, small-molecule microarray, 635/667 nm fluorescence (AID 1139). The following applies: small-molecule microarray binding, fluorescence 635/667; higher = more signal.
Test [9] relates to wheat germ agglutinin (Triticum aestivum), Alexa647-labelled. Nature of the test: wheat germ agglutinin binders on compound microarrays, profiling panel, artefact control for SMM control-protein annotation, biochemical, small-molecule microarray, 635/667 nm fluorescence (AID 1140).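 Further: score merges 667 nm feature emission with signal to noise over triplicate slides.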 The following applies: WGA-A647 binding, 635 nm fluorescence, higher = more signal.
Test [10] concerns the target Luciferin 4-monooxygenase (Photinus pyralis) (UniProt P08659). Nature of the test: firefly luciferase enzyme inhibitors, primary screen, biochemical, luminescence, purified enzyme, 2006 set (AID 1141).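 Further: cell-free assay with purified firefly luciferase at 100 ng per well in PBS; test concentration not given here.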 The following applies: SteadyGlo luminescence, 30 min, higher = more signal, called active from +8 up or from −8 down.
Test [11] deals with Wnt5a (protein binding on small-molecule microarray). Nature of the test: Wnt5a binders on small-molecule microarray, primary screen, biophysical, 635/667 nm fluorescence (AID 1142).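 Further: fluorescence read at 667 nm with signal to noise per printed feature.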 Conditions: 635 nm fluorescence, higher = more signal.
A short description of test [12]: cell viability in Huh7 cells, primary screen, cytotoxicity control for HCV replication inhibitor project, CellTiter-Glo luminescence, basal, 48 h (AID 1143).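 Further: Huh7 hepatoma cells carrying a hepatitis C replication reporter with no stimulus; test concentration not given here.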 Conditions: Huh7 HCV replicon, higher = more signal, called active from +8 up or from −8 down.
A short description of test [13]: P. aeruginosa biofilm formation inhibitors, primary screen, PAO1 strain, BacTiter-Glo luminescence, LB-PBS (AID 1144). Conditions: 12 h, higher = more signal.
A short description of test [14]: CREB reporter modulators without forskolin, primary screen, cell-based, PC12, CRE-LacZ reporter, unstimulated (AID 1145). Conditions: no forskolin, luminescence, 4.5 h, higher = more signal, called active from +8 up or from −8 down.
The nature of test [15]: CREB reporter modulators under forskolin, primary screen, cell-based, PC12, CRE-LacZ reporter, forskolin-stimulated (AID 1146).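 Further: PC12 cells with 6xCRE LacZ reporter stimulated by forskolin 10 µM; beta-galactosidase reporter signal reflecting CREB driven transcription.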 Conditions: luminescence, 4.5 h, higher = more signal, called active from +8 up or from −8 down.
The target of test [16] is Streptavidin (Streptomyces avidinii) (UniProt P22629). Put plainly: streptavidin binders on small-molecule microarray, primary screen, artefact control for SMM compound annotation, biophysical, 635/667 nm fluorescence (AID 1147).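 Further: signal reflects streptavidin binding to arrayed compounds as a control protein.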 Conditions: streptavidin binding, higher = more signal.
Sequence of Streptavidin (Streptomyces avidinii) (P22629 whole entry, looked up): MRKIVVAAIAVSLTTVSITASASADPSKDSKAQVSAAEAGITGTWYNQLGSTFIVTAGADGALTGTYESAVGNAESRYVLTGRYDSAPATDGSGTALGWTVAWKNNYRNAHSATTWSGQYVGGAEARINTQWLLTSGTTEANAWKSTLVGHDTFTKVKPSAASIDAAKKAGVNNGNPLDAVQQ
Test [17] in a line: small-molecule binders of probe aInhba, primary screen, biochemical, small-molecule microarray, 635/667 nm fluorescence (AID 1148).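 Further: score merges 667nm spot fluorescence with signal-to-noise for antibody binding to printed compounds.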 The following applies: higher = more signal.
In test [18] the target is Torsin-1A (Homo sapiens) (UniProt O14656). Nature of the test: torsin A binders from cell lysate, primary screen, small-molecule microarray, wild-type, 635/667 nm (AID 1149). Conditions: COS7 hTOR1A-WT lysate, 635 nm fluorescence, higher = more signal.
Sequence of Torsin-1A (Homo sapiens) (O14656 whole entry, looked up): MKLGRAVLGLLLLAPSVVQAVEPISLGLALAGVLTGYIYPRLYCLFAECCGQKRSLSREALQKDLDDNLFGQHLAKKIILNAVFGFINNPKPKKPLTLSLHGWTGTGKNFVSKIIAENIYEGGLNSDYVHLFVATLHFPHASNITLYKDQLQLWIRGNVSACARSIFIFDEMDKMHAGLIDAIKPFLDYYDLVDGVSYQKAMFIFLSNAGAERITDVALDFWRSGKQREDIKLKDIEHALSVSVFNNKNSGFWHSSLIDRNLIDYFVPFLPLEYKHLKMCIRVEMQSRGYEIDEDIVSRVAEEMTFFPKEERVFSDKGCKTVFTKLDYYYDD
Test [19] has the same target. Nature of the test: small-molecule binders of mutant TOR1A in lysate, primary screen, cell lysate, small-molecule microarray, COS7 lysate, 635/667 nm fluorescence (AID 1150).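 Further: score pools 667 nm emission and signal to noise measuring lysate protein binding.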 The following applies: COS7 hTOR1A mutant lysate, 635 nm fluorescence, higher = more signal.
Test [20] deals with Sonic hedgehog protein (Shh). Nature of the test: small-molecule binders of Shh protein, primary screen, biochemical, small-molecule microarray, 635/667 nm fluorescence (AID 1151).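 Further: Shh protein binding to compounds spotted on small-molecule microarray slides; score combines spot fluorescence intensity with signal-to-noise across triplicate slides.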 The following applies: small-molecule microarray binding, 635 nm fluorescence; higher = more signal.

Activity calls are given as the source filed them. Unless noted, how the calls were made is not given here.

Sequence of Luciferin 4-monooxygenase (Photinus pyralis) (P08659 whole entry, looked up): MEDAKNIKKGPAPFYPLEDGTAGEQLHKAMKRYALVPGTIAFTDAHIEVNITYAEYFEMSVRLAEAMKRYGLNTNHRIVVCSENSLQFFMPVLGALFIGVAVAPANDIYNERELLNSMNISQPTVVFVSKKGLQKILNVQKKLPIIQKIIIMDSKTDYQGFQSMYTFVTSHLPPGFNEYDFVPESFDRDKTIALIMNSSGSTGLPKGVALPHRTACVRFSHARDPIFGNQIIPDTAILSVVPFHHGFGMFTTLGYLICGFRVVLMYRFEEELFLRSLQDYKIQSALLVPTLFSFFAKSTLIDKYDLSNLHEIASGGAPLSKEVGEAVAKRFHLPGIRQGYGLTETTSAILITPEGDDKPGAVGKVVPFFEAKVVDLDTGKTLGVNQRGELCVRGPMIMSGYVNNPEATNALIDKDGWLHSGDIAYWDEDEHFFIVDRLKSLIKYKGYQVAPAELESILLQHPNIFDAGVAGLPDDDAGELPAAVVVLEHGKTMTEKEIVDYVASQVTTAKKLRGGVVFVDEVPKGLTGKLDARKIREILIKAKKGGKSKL

In the case of `O=C1N(Cc2ccccc2)c2ccccc2[C@H]2OC(c3ccc(OCCCO)cc3)=N[C@@]12Cc1ccccc1`, the composite z-score in test [1] was 2.1; in [2], 1.19; in test [3], 0.6; in [4], 0.696; in [5] it was 1.35; in test [6] it was 1.52. The composite z-score is 0.584 in test [8]; 0.694 in [9]; 0.806 in [11]; 0.0454 in test [16]; 0.147 in [17]; -0.0599 in test [18]. The composite z-score was 0.242 in [19] and 1.64 in test [20]. The z-score in test [7] is -1.4; in [10], -2.98 (inactive); in test [12], -4.93 (inactive); in test [13], -0.0376 (inactive); in test [14], 0.708 (inactive); in test [15], -1.07 (inactive).

Take `COCCOC(=O)N1C(=O)[C@@]2(c3cc(C#CC4(O)CCCCCC4)ccc31)[C@H](c1ccccc1OCCO)N1[C@H](c3ccccc3)[C@H](c3ccccc3)OC(=O)[C@H]1[C@@H]2C(=O)N1CCCCCCC1`: the composite z-score came out at 0.663 in test [1]; 1.23 in [2]; 0.504 in [3]; 0.733 in test [4]; 1.45 in test [5]; 1.09 in test [6]. Besides, the composite z-score in test [8] is 1.37; in test [9], 1.29; in test [11] it was 0.611; in test [16] it was 1.64; in test [17] it was 1.2; in [18], 0.812. In addition, the composite z-score in test [19] turned out to be 1.02; in [20] it was 2.01. Further, the z-score in test [7] is -0.768; in test [10], 0.144 (inactive); in test [12] it was -4.01 (inactive); in test [13], -0.977 (inactive); in [14] it was -1.01 (inactive); in test [15], 0.881 (inactive).

With `[N-]=[N+]=NCc1ccccc1[C@@H]1OC(c2ccc(OCCCO)cc2)=N[C@]1(Cc1ccccc1)C(=O)NCc1ccccc1`, the composite z-score was 0.491 in test [1]; 1.18 in [2]; 1.11 in test [3]; 0.734 in test [4]; 0.846 in test [5]; -0.0705 in test [6]. Moreover, the composite z-score is -0.0948 in test [8]; 1.03 in test [9]; 0.609 in test [11]; 1.24 in test [16]; -0.0267 in test [17]; 0.823 in test [18]. Moreover, the composite z-score in [19] was 1.1; in [20], -0.471. Further, the z-score was 0.012 in [7]; 0.294 (inactive) in [10]; -2.86 (inactive) in [12]; -0.338 (inactive) in test [13]; -0.585 (inactive) in test [14]; 0.0071 (inactive) in [15].

Consider `C=CCN1C(=O)[C@]2(O[C@H](CCO)[C@@H]([Si](C)(C)c3ccc(OC)cc3)[C@@H]2C)c2ccccc21`, for which the composite z-score was 0.0171 in test [1]; 0.745 in [2]; -0.0378 in test [3]; 0.641 in [4]; -0.862 in [5]; -0.14 in [6]. The composite z-score was 0.058 in [8]; 0.134 in [9]; -0.381 in test [11]; -0.652 in test [16]; -0.209 in [17]; -0.958 in [18]. For the same compound, the composite z-score in [19] is -0.0259; in test [20], -1.12. In addition, the z-score in test [7] is -1.83; in [10] it was -0.43 (inactive); in test [12], -8 (inactive); in test [13] it was -0.566 (inactive); in test [14], 19.5 (active); in test [15], -3.3 (inactive).

Consider `C=CCC(OC(C)=O)[C@@H]1[C@@H](N(Cc2cc3ccccc3o2)C(=O)Cc2ccc(OC)cc2)c2cc(OCCCO)ccc2N1C(=O)Cc1ccc2ccccc2c1` (stereo not given in full), for which the composite z-score is 0.305 in [1]; -0.866 in [2]; 0.102 in [3]; 0.136 in test [4]; 0.279 in test [5]; -0.662 in test [6]. For the same compound, the composite z-score in [8] is -0.173; in test [9], 0.116; in test [11], -0.211; in test [16], 0.0489; in [17], -0.155; in test [18], -0.773. Further, the composite z-score in [19] is -1.01; in test [20], -0.155. Besides, the z-score in test [7] is 0.432; in test [10], -0.1 (inactive); in test [12] it was -0.392 (inactive); in test [13], 0.334 (inactive); in test [14], 1.25 (inactive); in test [15], 0.775 (inactive).
